Experimental data from PubChem BioAssay AID1159580 (chemical genetic matrix, 2015).
Among all 5,500 compounds or so, about 2,000 (36%) were called active. Roughly 18% stayed inconclusive and do not appear here. Cut-off read from the data, not from the text of the source: active = normalized growth mostly below about 0.91 (no sharp cut-off); inconclusive = no clear call, values can overlap the other calls; inactive = mostly above about 0.92. The list shows a part of the results.

Experiment: chemical genetic growth profiling, strain panel (AID 1159580);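 note: tested at 20 µM; growth read once vehicle control cultures reached saturation at 30 °C; 1 = growth at the plate median or of vehicle wells; lower values mean less growth of the strain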
Details: S. cerevisiae deletion strains, growth OD

Measured: normalized growth

COc1ccc2c(c[n+](C)c3c4cc5c(cc4ccc23)OCO5)c1OC
active: locus YAL040C, strain CLN3, hits give low values 0.583 | locus YER002W, strain NOP16, hits give low values 0.58 | locus YGR078C, strain PAC10, hits give low values 0.496 | locus YMR307W, strain GAS1, hits give low values 0.131 | locus YNL175C, strain NOP13, hits give low values 0.519 | locus YNL197C, strain WHI3, hits give low values 0.69 | locus YNL224C, strain SQS1, hits give low values 0.255 | locus YOR083W, strain WHI5 (second series), hits give low values 0.175
